The results in this text go back to PubChem BioAssay (Tox21).

The source made the active and inactive calls. Unless noted, calls come from the whole dose curve; as a rule, active = well fitted curve in the direction sought with a large enough effect in the repeat runs; inconclusive = weak or mixed curves; inactive = flat fitted curve, though single readings scatter.

Experiment [1] is described as follows: qHTS assay to test for compound auto fluorescence at 535 nm (green) in HEK293 cells (AID 720680).
Experiment [2] in a line: qHTS assay to test for compound auto fluorescence at 460 nm (blue) in HEK293 cell free culture (AID 720681). The method, boiled down:
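Blue fluorescence (Ex 405/Em 460 nm, triamterene-equivalent) was read immediately after pin transfer of compound or DMSO into medium (DMEM, 10% FBS) without cells.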

Experiment [3] in a line: qHTS assay to test for compound auto fluorescence at 535 nm (green) in HEK293 cell free culture (AID 720682). In outline:
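Cell-free medium (DMEM, 10% FBS) receives compound or DMSO by pintool. Plate read directly at Ex 485/Em 535 nm. Signal converted to fluorescein equivalency.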

Experiment [4] is described as follows: qHTS assay to test for compound auto fluorescence at 590 nm (red) in HEK293 cell free culture (AID 720683). In outline: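 Red-channel autofluorescence of compounds in culture medium (DMEM, 10% FBS), no cells, measured at 540/590 nm. Rose Bengal sodium is the reference fluorophore for equivalence.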
Experiment [5] in a line: qHTS assay to test for compound auto fluorescence at 590 nm (red) in HepG2 cell free culture (AID 720684). In outline: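 No cells present: MEM + 10% FBS only. Compound pinned in, red label read (540/590 nm). Activity = fluorescence equivalent to Rose Bengal sodium.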
Experiment [6] in a line: qHTS assay to test for compound auto fluorescence at 460 nm (blue) in HepG2 cell free culture (AID 720685). In outline:
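Cell-free plates of MEM plus 10% FBS received 23 nL compound or DMSO vehicle; blue-channel (405/460 nm) intensity scored against triamterene as reference fluorophore.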

Experiment [7] addresses Glucocorticoid receptor (Homo sapiens) (UniProt P04150). Description: qHTS assay to identify small molecule agonists of the glucocorticoid receptor (GR) signaling pathway (AID 720691; active = well fitted activation curve with a large enough effect in the signal ratio in the repeat runs, not every such curve was filed as active; inconclusive = weak or mixed curves, or effect the other way; inactive = no such curve, though single readings can be large or run the other way; the % refers to the signal ratio; note: potency is the fitted concentration of half-maximal effect). The following applies: GR-bla HeLa, beta-lactamase reporter ratio, 18 h; activation: at 62.4 µM (top of the series). The method, boiled down: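 Cells: GR-bla HeLa, endogenous GR with stably integrated GRE-beta-lactamase reporter. Treatment 18 h, 37 C, compounds delivered in DMSO. Detection via LiveBLAzer B/G FRET substrate, 2 h RT, fluorescence intensity.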

Experiment [8] is described as follows: qHTS assay to test for compound auto fluorescence at 460 nm (blue) in HepG2 cells (AID 720687). The method, boiled down: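 Blue-channel autofluorescence (Ex/Em 405/460 nm, triamterene-equivalent) was measured after 1 hr compound exposure at 37 C, 5% CO2. Cells were HepG2, plated overnight at 37 C in MEM plus 10% FBS.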
For experiment [9], the target named is Glucocorticoid receptor (Homo sapiens) (UniProt P04150). In words: qHTS assay to identify small molecule antagonists of the glucocorticoid receptor (GR) signaling pathway (AID 720692; active = well fitted inhibition curve with a large enough effect in the signal ratio in the repeat runs, not every such curve was filed as active; inconclusive = weak or mixed curves, or effect the other way; inactive = no such curve, though single readings can be large or run the other way; the % refers to the signal ratio). The method, boiled down:
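Quantitative HTS in antagonist format: HeLa cells expressing endogenous GR and a stably integrated GRE-bla reporter, stimulated with 5 nM dexamethasone (final) alongside test compounds for 18 h.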

Glucocorticoid receptor (Homo sapiens), sequence (P04150 whole entry, looked up): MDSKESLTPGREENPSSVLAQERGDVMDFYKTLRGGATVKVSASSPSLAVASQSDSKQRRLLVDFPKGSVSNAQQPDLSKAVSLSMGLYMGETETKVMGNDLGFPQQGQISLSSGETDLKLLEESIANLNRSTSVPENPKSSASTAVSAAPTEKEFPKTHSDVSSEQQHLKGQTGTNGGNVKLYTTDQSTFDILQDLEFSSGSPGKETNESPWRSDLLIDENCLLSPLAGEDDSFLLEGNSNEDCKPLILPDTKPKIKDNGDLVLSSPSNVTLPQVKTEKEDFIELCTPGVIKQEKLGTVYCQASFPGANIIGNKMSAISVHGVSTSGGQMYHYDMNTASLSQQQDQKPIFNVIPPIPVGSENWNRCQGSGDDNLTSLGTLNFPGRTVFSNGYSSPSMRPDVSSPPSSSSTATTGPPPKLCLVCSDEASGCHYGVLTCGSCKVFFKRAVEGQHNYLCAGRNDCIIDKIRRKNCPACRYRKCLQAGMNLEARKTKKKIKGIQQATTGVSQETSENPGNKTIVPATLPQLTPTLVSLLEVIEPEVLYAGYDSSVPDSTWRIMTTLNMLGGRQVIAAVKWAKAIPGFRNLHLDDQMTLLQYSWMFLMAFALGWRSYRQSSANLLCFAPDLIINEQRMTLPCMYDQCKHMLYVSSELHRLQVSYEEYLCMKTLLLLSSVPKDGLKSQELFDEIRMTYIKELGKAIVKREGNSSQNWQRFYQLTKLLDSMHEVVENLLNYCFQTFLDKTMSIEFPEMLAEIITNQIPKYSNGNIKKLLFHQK

`O=C[C@H](O)[C@@H](O)[C@H](O[C@H]1O[C@H](CO)[C@@H](O[C@H]2O[C@H](CO)[C@@H](O)[C@H](O)[C@H]2O)[C@H](O)[C@H]1O)[C@H](O)CO`: the Potency entry in experiment [1], in experiment [2], in experiment [3], in experiment [4], in experiment [5] and in [7] was “inactive” throughout. Moreover, the compound was called inactive in [6].

Consider `Cc1cc(-n2c(=O)[nH]c(=O)n(C)c2=O)ccc1Oc1ccc(S(=O)(=O)C(F)(F)F)cc1`, for which the Potency entry in experiment [1], in [2], in experiment [3], in [4], in experiment [5] and in experiment [7] was “inactive” in each case. Moreover, the compound was classed as inactive in experiment [6] and in [8].

In the case of `C[C@H]1C[C@@H]2[C@H]([C@@H](O)C[C@@]3(C)[C@H]2CC[C@]3(O)C(=O)COC(=O)CCC(=O)O)[C@@]2(C)C=CC(=O)C=C12`, the Potency entry in experiment [1], in [2], in [3], in experiment [4] and in [5] was “inactive” each time. Moreover, the compound was classed as inactive in experiment [6] and in [8]. For the same compound, the Potency in [7] is 26.8 nM [inconclusive] (active).

In the case of `Cc1c(O)cc2c(c1C)O[C@](C)(CCC[C@H](C)CCC[C@H](C)CCCC(C)C)CC2`, the Potency entry in [1], in [2], in experiment [3], in experiment [4], in [5] and in experiment [7] was “inactive” in each case. Besides, the Potency result in [9] was “inactive”. For the same compound, the call in experiment [6] and in experiment [8] was inactive.
